# Data as given in PubChem BioAssay (NCATS).
# Records with an inconclusive call do not appear. Values without a mark were called inactive. Active and inactive are the calls of the source. Calls follow the shape of the dose curve; as a rule, active = well fitted inhibition curve with a large enough effect; inconclusive = small, poorly fitted or top-dose-only effect; inactive = flat fitted curve, though single readings scatter.
# Molecular target: Aldehyde dehydrogenase, mitochondrial (Homo sapiens) (UniProt P05091)
# Assay: qHTS for Inhibitors of the Aldehyde Dehydrogenase Family (ALDH2) Primary screen (AID 2061308); also: nearly all actives have a fitted effect of over 55% in size;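 as to activity change, negative = inhibition: plate controls were vehicle for no effect and reference inhibitor for full effect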
# Conditions: ALDH2 enzyme inhibition qHTS, 1536-well; series mostly up to 56 µM; activity change, negative = inhibition: at the top concentration
# Potency is read from the fitted curve at half-maximal effect.
SMILES,"activity change, negative = inhibition",Potency
FC(F)(F)c1cc(Cl)cc(-c2ccc(CNc3nc(-c4ccccc4C(F)(F)F)nc4ccccc34)cc2)c1,-13.6%,–
C=C1/C(=C/C=C2\CCC[C@]3(C)[C@@H]([C@H](C)/C=C/C(=O)C4CC4)CC[C@@H]23)C[C@@H](O)C[C@@H]1O,-12.1%,–
C=C1CC[C@@H](O)[C@]2(C)CC[C@H]3C(=C)C(=O)O[C@@H]3[C@@H]12,-4.4%,–
COc1cccc(Cn2ncc3c4sc(B(O)O)cc4n(C)c3c2=O)c1,3.77%,–
COc1ccccc1-c1nc(-c2cccc(C(=O)O)c2)no1,6.14%,–
CCC(=O)NC(c1ccco1)c1cc(Cl)c2ccccc2c1O (stereo not given),-28.2%,–
CC1(C)OB(c2ccc(O)c3ncc(N4CCNCC4)cc23)OC1(C)C,-6.23%,–
O=C(O)c1ccc(-c2noc(-c3ccc(F)cc3)n2)cc1,3.47%,–
O=S(=O)(Nc1cccc2cccnc12)c1ccc2ccccc2c1,-9.92%,–
O=C(O)c1cccc(-c2noc(-c3cccc(F)c3)n2)c1,1.81%,–
Fc1ccccc1-c1nc(-c2cccc(-c3nn[nH]n3)c2)no1,4.04%,–
NC(Cc1c[nH]c2ccc(O)cc12)C(=O)O (stereo not given),-4.33%,–
Cc1ccc(C2Nc3cccc4cccc(c34)N2)cc1,-11%,–
CC(C)(C)OC(=O)N1CCN(c2ccc(NCc3ncc(-c4ccc(C#N)cc4)o3)cc2)CC1,–,1.12 µM (active)
CCCCN(C)C(=O)Cn1nc(-c2ccc(C(C)=O)cc2)ccc1=O,18.8%,–
CC(C)(C)OC(=O)N1CCN(c2ccc(NCc3ccc(-c4cc(C(F)(F)F)cc(C(F)(F)F)c4)o3)cc2)CC1,-21.6%,–
CC(=O)NC(c1cc(Cl)c2ccccc2c1O)C1CC1 (stereo not given),-17.3%,–
O=C(O)c1cccc(-c2noc(-c3ccc(Cl)cc3)n2)c1,12.3%,–
COc1ccc(-c2nc(-c3cccc(C(=O)O)c3)no2)cc1,2.57%,–
C=C1CC[C@@H]2[C@](C)(CO)[C@H](O[C@@H]3O[C@H](CO)[C@@H](O)[C@H](O)[C@H]3O)CC[C@@]2(C)[C@@H]1C/C=C1/C(=O)OC[C@H]1O,-8.82% [at 28 µM],–

SMILES,"activity change, negative = inhibition",Potency
CN1CCN(c2ccc(Nc3c4ccccc4nc4ccccc34)cc2)CC1,-18.3%,–
O=C(NCCc1ccc(O)c(O)c1)c1cc2sccc2n1Cc1ccccc1,-24%,–
FC(F)(F)c1ccc(N2CCN(C(=S)Nc3ccccn3)CC2)cc1,-4.27%,–
CN1CCc2ccc3c4c2[C@]1(C)Cc1cccc(c1-4)OCO3,-21.4%,–
O=C(O)c1ccc(-c2noc(-c3ccc(Cl)cc3)n2)cc1,-0.81%,–
OC/C=C/c1ccc(O[C@@H]2O[C@H](CO)[C@@H](O)[C@H](O)[C@H]2O)cc1,-6.17%,–
C/C(=C\c1ccc(F)cc1)C1Nc2cccc3cccc(c23)N1,-15.2%,–
COc1ccc(C2Nc3cccc4cccc(c34)N2)cc1,-11.6%,–
O=C(O)c1cccc(-c2noc(-c3ccccc3C(F)(F)F)n2)c1,-11.1%,–
Cc1ccnc(NC(=S)N2CCc3cccc(C(F)(F)F)c3C2)c1,-16%,–
CC1=CC2=C(C)C(=O)[C@](C)(O)[C@H](O)C2=CO1,-17.1%,–
COc1cc(N2CCOCC2)ccc1Nc1ncc(Cl)c(Nc2ccccc2NS(C)(=O)=O)n1,-6.33%,–
N#Cc1nc(NCC(F)F)c2ncn(-c3cccc(Cl)c3)c2n1,5.33%,–
Cc1ccc(Nc2c(F)cccc2Cl)c(CC(=O)O)c1,-11.5%,–
Fc1ccccc1-c1nc(-c2ccccc2)no1,6.94%,–
CNc1nc(Nc2ccc(C(=O)N3CCOCC3)cc2OC)nc2[nH]cc(Cl)c12,-15.5%,–
O=C(Nc1nnc(-c2ccncc2)s1)Nc1ccc(Cl)c2ccccc12,-0.427%,–
CN1CCN(c2ccc(-c3cc(O)c4ncccc4c3)cc2)CC1,-0.93%,–
C/C(=C\c1ccccc1)C1Nc2cccc3cccc(c23)N1,-7.06%,–
COc1ccc(/C=C(\C)C2Nc3cccc4cccc(c34)N2)cc1,-9.51%,–
